# In paper PMC4552634, “A New Set of Chemical Starting Points with Plasmodium falciparum Transmission-Blocking Potential for Antimalarial Drug Discovery” (PLoS ONE, 2015):
# Screen size: about 13,000 compounds; about 3,200 (25%) showed an effect of 50% or more. This is one part of the list.
# Test system: P. falciparum stage V gametocytes
# Set-up: BacTiter-Glo ATP luminescence viability of purified stage V gametocytes in 384-well plates, per cent inhibition versus DMSO
# Details: 48 h, 5 µM; inhibitor
row,SMILES,% Inhibition
1,C=CCn1c(SCC(=O)Nc2cc(Cl)ccc2Cl)nc2sc(C)cc2c1=O [TCMDC-124996],8.476%
2,N#C/N=C(\NCCCCCCCCN/C(=N\C#N)NCCSCc1csc(N=C(N)N)n1)NCCCSc1csc(N=C(N)N)n1 [TCMDC-139456],-7.363%
3,COc1ccc(-c2nc(NC(=O)COc3ccc(C(C)=O)cc3)sc2C)cc1 [TCMDC-125108],2.358%
4,CCc1cc(OC)ccc1C1CCN(CCCCNC(=O)c2ccc(NC(=O)c3ccc(Cl)cc3)cc2)CC1 [TCMDC-138360],-6.372%
5,O=c1cc(NCCCNCc2cccc(C(F)(F)F)c2Cl)[nH]c2ccccc12 [TCMDC-139421],-19.98%
6,COc1cc2sc(=NC(=O)c3cccc([N+](=O)[O-])c3)n(C)c2cc1OC [TCMDC-123526],16.54%
7,COc1ccccc1C1CC(c2ccc(Br)cc2)=NN1C(=O)c1ccccc1 (stereo not drawn) [TCMDC-125622],32.36%
8,CCOc1ccc(NC(=O)c2cn3nc(-c4ccc(OCC)cc4)cc3nc2C2CCNCC2)cc1 [TCMDC-125277],105.9%
9,c1csc(-c2ccc3c(c2)CC(NCc2c[nH]c4cnccc24)C3)c1 (centres unmarked) [TCMDC-134833],42.25%
10,O=C(O)c1ccc(NC(=O)C2CC(=O)N(Cc3ccc(Cl)cc3)C(=Nc3ccc(Cl)cc3)S2)cc1 (stereo not drawn) [TCMDC-124036],-57.25%
11,O=C(Nc1ccc(OC2CCN(Cc3ccc(F)cc3)CC2)c(Cl)c1)c1ccccc1 [TCMDC-133751],2.198%
12,O=C(/C=C/c1ccc(Cl)c(Cl)c1)NCCCCCN1CCC(NC(=S)Nc2cccc(Cl)c2)CC1 [TCMDC-135899],-1.091%
13,CCOC(=O)c1ccc(COc2ccc(C)nc2)cc1 [TCMDC-131377],0.9057%
14,O=C(/C=C/c1ccc(Cl)c(Cl)c1)NCCCCCN1CCC(c2cn[nH]c2-c2ccccc2)CC1 [TCMDC-139493],-12.94%
15,COc1ccc(-c2nonc2NC(=O)c2cccc(C)c2)cc1OC [TCMDC-125399],77.34%
16,CCCN(Cc1nnc(-c2cccs2)o1)C(=O)CSc1nnnn1-c1ccc(C)c(C)c1 [TCMDC-125240],7.835%
17,CC(C)c1ccc(CN2CCC(CNC(=O)c3cc(-c4ccc(N(C)C)cc4)cs3)C2)cc1 (centres unmarked) [TCMDC-134440],77.06%
18,Cc1[nH]n(-c2cccc(Cl)c2)c(=O)c1-c1ccc(Cl)cc1 [TCMDC-123495],-44.23%
19,O=C(NC1CCN(c2ccnc3cc(Cl)ccc23)C1)c1cccc(F)c1 (centres unmarked) [TCMDC-133656],0.5042%
20,COc1cccc(N(CCCN2C(=O)c3cccc4cccc(c34)C2=O)C(=O)c2ccccc2C)c1 [TCMDC-124157],34.34%
21,NCCCNc1ccc(-c2ccc(NC(=O)Nc3cc(C(F)(F)F)ccc3F)cc2)cn1 [TCMDC-133550],53.18%
22,Cc1cccc(CN2CCCN(Cc3ccc(C(=O)Nc4ccc(C(C)(C)C)cc4)cc3)CC2)c1 [TCMDC-136434],-28%
23,COC(=O)c1cccc(CNCc2ccc(-c3cccc(-c4nc5cccc(C)c5[nH]4)c3)cc2)c1.O=C(O)C(F)(F)F [TCMDC-132948],73.37%
24,CCOC(=O)c1c(CCc2ccc(C(F)(F)F)cc2)nc2c(c1-c1ccc(C(=O)N[C@@H](C)c3ccncc3)cc1)C(=O)N1CCC[C@@H]21 [TCMDC-138612],6.02%
25,O=C(Nc1cccc(-c2nn3ncccc3c2-c2ccnc(Nc3cccnc3)n2)c1)c1c(F)cccc1F [TCMDC-135635],0.1379%

row,SMILES,% Inhibition
1,O=C(NCCN1Cc2ccccc2C1=O)c1ccc(Oc2ccc(C(=O)NCCN3Cc4ccccc4C3=O)cc2)cc1 [TCMDC-125669],22.87%
2,COc1ccc(C#Cc2ccc(-c3c(C)[nH]c(C)c(Cl)c3=O)cc2)cc1 [TCMDC-135655],67.24%
3,CCc1cc(-c2onc(C)c2-c2cc3ccccc3o2)c(O)cc1OC [TCMDC-125148],5.13%
4,Cn1cc(Br)c(-c2cccc(Nc3ccnc4cc(-c5nccs5)ccc34)c2)n1 [TCMDC-138333],50.96%
5,CCOC(=O)c1[nH]c(-c2cc(Cl)nc(Cl)c2)nc1NC(=S)NCc1ccc(NS(C)(=O)=O)cc1 [TCMDC-138899],-31.28%
6,CCOC(=O)c1cc(C(=O)NCCCCN2CCC(c3ccc4c(c3OC)CCCC4)CC2)ccc1-c1ccc(C(F)(F)F)cc1 [TCMDC-138739],73.05%
7,CCOc1ccc(-c2nonc2NC(=O)c2cccc(Cl)c2)cc1OCC [TCMDC-125200],91.59%
8,N#Cc1ccc(-c2ccc(C(=O)NCCCCN3CCC(c4cn(CCO)c5ccccc45)CC3)cc2)cc1 [TCMDC-138836],-28.51%
9,COc1ccccc1C1CCN(C2CCC(NC(=O)/C=C/c3cccc(C(F)(F)F)c3)CC2)CC1 (stereo not drawn) [TCMDC-133555],-60.89%
10,Cc1ccc(Cn2cnc3cc(C(=O)Nc4ccc(-c5ccc(CN(C)C)cc5)cc4)ccc3c2=O)o1 [TCMDC-132364],111.6%
11,C1=C(c2c[nH]c3ccccc23)CCN(Cc2ccccc2)C1 [TCMDC-123457],-71.35%
12,O=C(NCCCCN1CCC(c2ccc3ccccc3c2)CC1)c1ccc(NC(=O)c2ccc(Cl)cc2)cc1 [TCMDC-138378],-9.216%
13,Cc1cccc2[nH]c(-c3ccc(-c4cccc(NC(=O)C(C)CN(C)C)c4)cc3)nc12 (centres unmarked) [TCMDC-137103],-53.92%
14,Cn1cc(CCNc2ccnc(NCCc3coc4ccccc34)n2)c2ccccc21 [TCMDC-135121],46.44%
15,COc1ccc2c(=O)ccn(CCN3CCC(NCc4ccc5c(n4)NC(=O)CS5)CC3)c2c1 [TCMDC-141809],-63.52%
16,Cc1cc(Nc2ncc3c(n2)N(C2CCC2)CC3)ccc1N1CCN(C)CC1 [TCMDC-134146],20.06%
17,CN1CCN(Cc2ccc(OCc3cccc(COc4ccc(CN5CCN(C)CC5)cc4I)c3)c(I)c2)CC1 [TCMDC-137239],60.02%
18,ON=C1CCc2cc(-c3nc(-c4ccc(OCCN5CCCCC5)cc4)[nH]c3-c3ccncc3)ccc21 [TCMDC-141174],1.604%
19,CNC(=O)CC(=O)NCCc1ccc(Cl)cc1 [TCMDC-131647],-3.705%
20,CCc1cc(-c2n[nH]c(C(F)(F)F)c2-c2ccccc2)c(O)cc1OC [TCMDC-123700],70.95%
21,Nc1nc(F)nc2nc[nH]c12 [TCMDC-124283],4.967%
22,Cc1ccnc(-n2c(C)cc(C=C3SC(=Nc4ccccc4)N(Cc4ccco4)C3=O)c2C)c1 [TCMDC-125659],-67.39%
23,CCCc1ccc(NC(=O)c2cccc(CN3CCCN(Cc4cccc(O)c4)CC3)c2)cc1 [TCMDC-135978],12.81%
24,CN(c1ccccc1C(=O)Nc1ccccc1Oc1ccccc1)S(=O)(=O)c1ccccc1 [TCMDC-125092],-61.36%
25,CCc1cc(CNC2CCN(CCc3c(F)cnc4ccc(OC)nc34)CC2)cc2c1OCCO2 [TCMDC-136290],31.48%

row,SMILES,% Inhibition
1,O=C(Nc1ccc(Cl)cc1)c1ccc(CN2CCCN(Cc3ccsc3)CC2)cc1 [TCMDC-136415],6.883%
2,CCCCCCNCc1c(O)ccc2c(CNCCCCCC)c(O)ccc12 [TCMDC-137592],-1.678%
3,COC(=O)CNC(c1ccccc1)c1cc(Br)ccc1NC(=O)c1ccccc1Br (stereo not drawn) [TCMDC-124194],56.77%
4,COc1cc(CNC[C@@H](O)[C@H](Cc2ccccc2)NC(=O)c2cc(OC(C)C)cc(N3CCCCS3(=O)=O)c2)cc(OC)c1 [TCMDC-134525],23.04%
5,COc1ccc2nccc([C@@H](O)CN3CCC(NCCOc4ccc(F)cc4[N+](=O)[O-])CC3)c2c1 [TCMDC-140659],-1.987%
6,COc1ccc(N2C(=O)C3C(C2=O)C2(C)c4ccccc4C3(C)c3ccccc32)c([N+](=O)[O-])c1 (centres unmarked) [TCMDC-125621],9.788%
7,CN(C)CCCNC(=O)c1ccccc1Sc1ccccc1C#N [TCMDC-137689],-3.028%
8,CS(=O)(=O)CCNCc1cccc(-c2cc3c(Nc4ccc5c(cnn5Cc5ccccc5)c4)ncnc3s2)c1 [TCMDC-134664],-36.31%
9,N#Cc1cccc(NC(=O)Nc2cccc(-c3cccc(-c4nc5ccccc5[nH]4)c3)c2)c1 [TCMDC-133193],-45.89%
10,CCCCCCCN1CC[C@@H](CCCc2ccnc3ccc(OC)cc23)[C@@H](CCN)C1 [TCMDC-139278],113.6%
11,O=C(NC1CCN(Cc2ccccc2O)C1)c1cccc(C(F)(F)F)c1 (stereo not drawn) [TCMDC-141744],-4.979%
12,C[C@H](NC(=O)[C@H](Cc1ccccc1)NC(=O)OC(C)(C)C)C(=O)N[C@@H](CC1CCCCC1)C(O)CN (some centres unmarked) [TCMDC-137178],-9.62%
13,CCCCN(CCCC)Cc1cc(N(C)c2ccc([N+](=O)[O-])cn2)ccc1O [TCMDC-137484],-6.258%
14,Oc1c(CN2CCC(Cc3ccccc3)CC2)cc(Cl)c2cccnc12 [TCMDC-124594],97.81%
15,COc1ccc(CN(C2CC2)C(C)C(=O)c2[nH]c(C)c(C(C)=O)c2C)cc1 (stereo not drawn) [TCMDC-125037],53.61%
16,COc1ccccc1Nc1nc(C)cc(NCc2ccc(-n3ccnc3)cc2)n1 [TCMDC-133452],11.88%
17,COc1ccc(-n2ccnc2)cc1CNC1CCN(CC2Cn3c(=O)ccc4ccc(F)c2c43)CC1 (centres unmarked) [TCMDC-134407],-10.31%
18,O=C(Cn1c(CCc2cccc(F)c2F)nc(=O)c2cccnc21)N(Cc1ccc(-c2ccc(C(F)(F)F)cc2)cc1)C1CCN(C2CCOCC2)CC1 [TCMDC-136501],53.37%
19,O=c1ccc2ccc(F)c3c2n1CC3CN1CCC(NCc2cccc(-c3ccccc3F)c2)CC1 (stereo not drawn) [TCMDC-134405],-31.68%
20,Cc1[nH]c2cc(F)ccc2c1C1=CCN(CCCCC2(C)C(=O)Nc3ccccc32)CC1 (stereo not drawn) [TCMDC-141003],-43.4%
21,CN(C)CCCNc1ccnc2cc(Cl)ccc12 [TCMDC-123919],17.18%
22,Cc1cccc2[nH]c(-c3cc(-c4cn[nH]c4)cnc3N)nc12 [TCMDC-133561],-9.324%
23,O=C(O)C(F)(F)F.c1ccc2[nH]c(-c3ccc(-c4ccc(CN5CCN(c6ccncc6)CC5)cc4)cc3)nc2c1 [TCMDC-133830],15.5%
24,CC1CN(c2cccc3c2nc(-c2cncc(C#N)c2)n3CCNCc2ccccc2)CC(C)O1 (centres unmarked) [TCMDC-133411],66.36%
